{"source": "PubChem BioAssay AID488969", "about": "(Vanderbilt High Throughput Screening Facility, 2010)", "note": "Whole data set: some 110,000 compounds, median “z-score” near -0.1, cut for the highest 2% near 2. What follows is part of a selection rich in the highest values, with near analogues and random picks from the rest. Active and inactive are the calls of the source.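 The calls were made as follows: active = z-score in the third read window above 3 or below -3; inactive = the rest.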"}
{"target": "Metabotropic glutamate receptor 8 (Rattus norvegicus) (UniProt P70579)", "sequence (P70579 whole entry, looked up)": "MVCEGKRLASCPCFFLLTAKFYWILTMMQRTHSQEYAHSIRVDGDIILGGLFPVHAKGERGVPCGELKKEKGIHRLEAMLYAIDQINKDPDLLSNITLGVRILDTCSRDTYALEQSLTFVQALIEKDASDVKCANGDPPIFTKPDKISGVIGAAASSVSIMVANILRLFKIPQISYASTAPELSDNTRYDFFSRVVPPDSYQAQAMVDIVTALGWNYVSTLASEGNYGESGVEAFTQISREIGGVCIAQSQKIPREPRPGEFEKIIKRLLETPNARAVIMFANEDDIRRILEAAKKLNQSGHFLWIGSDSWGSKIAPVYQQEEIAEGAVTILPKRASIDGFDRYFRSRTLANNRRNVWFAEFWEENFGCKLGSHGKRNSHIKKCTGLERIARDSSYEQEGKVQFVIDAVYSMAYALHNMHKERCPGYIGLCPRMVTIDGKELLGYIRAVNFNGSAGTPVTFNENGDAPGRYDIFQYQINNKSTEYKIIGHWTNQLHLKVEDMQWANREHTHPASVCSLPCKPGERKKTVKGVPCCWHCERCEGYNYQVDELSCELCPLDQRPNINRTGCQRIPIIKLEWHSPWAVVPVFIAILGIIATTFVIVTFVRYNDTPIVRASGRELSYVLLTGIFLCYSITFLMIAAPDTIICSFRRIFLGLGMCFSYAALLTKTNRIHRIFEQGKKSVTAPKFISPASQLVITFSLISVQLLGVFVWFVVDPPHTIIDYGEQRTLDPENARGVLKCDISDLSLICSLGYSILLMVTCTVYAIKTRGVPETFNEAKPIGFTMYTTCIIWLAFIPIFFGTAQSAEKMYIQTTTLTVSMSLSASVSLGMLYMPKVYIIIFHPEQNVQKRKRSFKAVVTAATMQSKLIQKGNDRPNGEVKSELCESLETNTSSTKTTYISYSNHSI", "experiment": "rat mGluR8 modulators via GIRK flux, primary screen, cell-based, thallium flux, HTS (AID 488969)", "details": "HEK293 rat mGluR8, GIRK (G protein-gated inwardly rectifying potassium channel) thallium flux, FluoZin2; at 10 µM; stronger effect = higher value; submaximal glutamate (EC20) added with thallium"}
{"smiles": "CCN(CC)CCNC(=O)c1c(C)oc2cc(Br)c(OC)cc12", "z-score": -0.44}
{"smiles": "CC(O)c1n(C)c(Cl)c[n+]1C", "note": "(stereo not drawn)", "z-score": -0.00128}
{"smiles": "CN(CC(=O)NC(=O)NCc1ccccc1)Cc1ccc(Cl)cc1", "z-score": -0.334}
{"smiles": "COc1ccccc1N1CCN(S(=O)(=O)c2ccccc2F)CC1", "z-score": -0.52}
{"smiles": "CNc1nc(OCC(F)(F)F)nc(N2CCN(C34CC5CC(CC(C5)C3)C4)CC2)n1", "z-score": 0.418}
{"smiles": "CCOC(=O)CN1NC2(CCCCC2)NC1=S", "z-score": 0.284}
{"smiles": "COc1cc(C(C)=O)ccc1COc1ccc(C(=O)OCC(=O)NC(C)(C)C)cc1OC", "z-score": -0.573}
{"smiles": "CCc1nc(C)cn1S(=O)(=O)c1cc(C)c(OC)cc1C", "z-score": 0.289}
{"smiles": "CCc1c(C)n([O-])c2c([n+]1=O)CCC2", "z-score": 0.305}
{"smiles": "N=C1/C(=C/c2cccn2-c2ccc([N+](=O)[O-])cc2)C(=O)N=C2SC=CN12", "z-score": -0.214}
{"smiles": "CSc1ccccc1NC(=O)Nc1ccc(Cl)cc1", "z-score": "6.38 (active)"}
{"smiles": "Cn1c(CSc2nc3ccccc3s2)n[nH]c1=S", "z-score": 1.41}
{"smiles": "CCOC(=O)N1CCN(C(=O)N2CCOCC2)CC1", "z-score": 0.275}
{"smiles": "CC1CCN(S(=O)(=O)c2cc(C(=O)N3CCN(c4ncccn4)CC3)ccc2Br)CC1", "z-score": -0.827}
{"smiles": "CCNC(=S)NNC(=O)c1cccs1", "z-score": -0.146}
{"smiles": "O=C(NN=C1C2CC3CC(C2)CC1C3)c1cc(Cl)ccc1O", "z-score": 0.0729}
{"smiles": "S=c1nc(C2CC2)[nH]c2ccccc12", "z-score": "9.36 (active)"}
{"smiles": "Cc1cccc(/C=C/C(=O)c2cc(Br)ccc(=O)c2O)c1", "z-score": 2.75}
{"smiles": "O=C(N1CCOCC1)N1CCN(C(=O)N(c2ccccc2)c2ccccc2)CC1", "z-score": -0.217}
{"smiles": "Clc1ccc(C2=C3CCCCn4c(-c5ccccc5)c[n+](c43)C2)cc1", "z-score": 0.498}
{"smiles": "COc1ccc(OCC(=O)N/N=C/c2ccsc2)cc1", "z-score": 0.604}
{"smiles": "O=C(O)c1c(F)c(F)cc2ccccc12", "z-score": 0.365}
{"smiles": "O=C(COc1ccc(Cl)cc1)Nc1nnc(-c2ccc3c(c2)CCCC3)o1", "z-score": -0.441}
{"smiles": "CCCOc1cccc(C(=O)NC(=S)Nc2ccccc2)c1", "z-score": 0.0309}
{"smiles": "Cc1c(C(=S)Nc2ccccc2)cnn1-c1ccccc1", "z-score": -0.398}
{"smiles": "COC(=O)c1c(NC(=O)CN(c2ccccc2)S(C)(=O)=O)sc2c1CCCC2", "z-score": 0.77}
{"smiles": "COc1ccc(NC(=S)Nc2ccc(S(=O)(=O)N3CCOCC3)cc2)c(OC)c1", "z-score": 0.108}
{"smiles": "CCN(CC)S(=O)(=O)c1cccc(-c2nnc(C(=O)c3ccc(C(F)(F)F)cc3)o2)c1", "z-score": -0.091}
{"smiles": "COc1cc(-c2nnc(-c3cc(OC)c(OC)c(OC)c3)o2)cc(OC)c1OC", "z-score": -1.02}
{"smiles": "CC(C)(C)c1ccc(C(=O)NCC(=O)OCC(=O)Nc2ccc3c(c2)OCCO3)cc1", "z-score": 0.131}
{"smiles": "COc1cc(C)ccc1OCCCON1C(=O)CCC1=O", "z-score": 0.122}
{"smiles": "Cc1ccc(NS(=O)(=O)c2ccc3c(c2)C(=O)c2ccccc2C3=O)c(C)c1", "z-score": -0.0521}
{"smiles": "CCOC(=O)C1=C(NC(=S)NC(=O)c2ccccc2)c2ccccc2CC1C(C)C", "note": "(stereo not drawn)", "z-score": "3.46 (active)"}
{"smiles": "Cc1cc(N2CCOCC2)nc2ccc(NC(=O)CCC(=O)N3CCCCC3)cc12", "z-score": -0.00221}
{"smiles": "CC(C)(C)C1CCC2(CC1)C(Nc1cccc(C(F)(F)F)c1)=NC(=S)N2CC#N", "note": "(stereo not drawn)", "z-score": 2.58}
{"smiles": "CCOC(=O)c1c(N)sc2c1CCC(CC)C2", "note": "(stereo not drawn)", "z-score": 0.0842}
{"smiles": "CCc1cc(C(=O)NNC(=S)Nc2cc(C)ccc2C)cs1", "z-score": "6.35 (active)"}
{"smiles": "COc1ccc(-c2[nH]ncc2/C=N\\NC(=O)c2ccc(C(C)(C)C)cc2)cc1OC", "z-score": -0.413}
{"smiles": "Cc1cc(N2CCOCC2)nc(NCc2ccccc2)n1", "z-score": -0.0745}
{"smiles": "CC(C)(C)C(=O)NC(=S)NCCc1ccccc1", "z-score": -0.0291}
{"smiles": "CC(=O)/C(=N/Nc1ccccc1)Sc1nnc(C(O)c2ccccc2)n1-c1ccccc1", "note": "(stereo not drawn)", "z-score": -0.33}
{"smiles": "O=C(NC(=S)N1CCN(c2ccc(C(F)(F)F)cc2[N+](=O)[O-])CC1)c1cccs1", "z-score": "8.9 (active)"}
{"smiles": "COC(=O)C1=NN(C(=O)c2ccc(C)cc2)C(O)(c2ccc(Cl)cc2)C1", "note": "(stereo not drawn)", "z-score": "8.48 (active)"}
{"smiles": "CNC(=O)CN1C(=O)CSc2ncccc21", "z-score": 0.227}
{"smiles": "CCOc1ccc(OC(=O)NC(c2ccccc2)C(Cl)(Cl)Cl)cc1", "note": "(stereo not drawn)", "z-score": -0.048}
{"smiles": "Cc1ccccc1NC(=O)N(CCc1nc2ccccc2[nH]1)Cc1ccccc1", "z-score": -0.292}
{"smiles": "CC(C)(C)c1ccccc1OCCCCN1CCCC1", "z-score": 2.06}
{"smiles": "Cc1ccccc1Cn1c(=N)n(CC(=O)c2ccco2)c2ccccc21", "z-score": 2.17}
{"smiles": "CCOC(=O)c1oc2ccc(S(=O)(=O)n3nc(-c4ccc(Cl)cc4)cc3N)cc2c1C", "z-score": -0.324}
{"smiles": "CC(=O)Nc1c(-c2ccc(F)cc2)nc2ccccn12", "z-score": 2.25}
{"smiles": "OCCNc1ncnc2c1c(-c1ccccc1)c(-c1ccccc1)n2Cc1ccco1", "z-score": -0.463}
{"smiles": "CC(C)c1ccc(S(=O)(=O)c2n[nH]n3c2nc(=O)c2ccccc23)cc1", "z-score": 2.66}
{"smiles": "N#Cc1nc(-c2ccccc2F)oc1N1CCCC1", "z-score": -0.139}
{"smiles": "Cn1c(=O)cc(OCCCC(=O)Nc2ccccn2)c2ccccc21", "z-score": -0.243}
{"smiles": "Cc1cc(C(=O)N/N=C/c2ccc(-c3ccccc3Cl)o2)n[nH]1", "z-score": -0.496}
{"smiles": "CCC(C)c1ccc(NC(=S)Nc2ccc(OC)cc2C)cc1", "note": "(stereo not drawn)", "z-score": 0.0172}
{"smiles": "COc1ccc(C(=O)NCc2cn3ccsc3n2)cc1OC", "z-score": -0.547}
{"smiles": "O=C(COc1cccnc1[N+](=O)[O-])Nc1cccc(S(=O)(=O)N2CCCCC2)c1", "z-score": -0.289}
{"smiles": "S=C(NCCc1ccccc1)Nc1ccc(Cl)cc1Cl", "z-score": 1.43}
{"smiles": "CS(=O)(=O)c1ccc(Cl)c(NC(=O)c2cccc(Br)c2)c1", "z-score": -0.236}
{"smiles": "C/C(CC(=O)Nc1ccccn1)=N\\NC(=O)c1ccc2ccccc2c1", "z-score": -0.53}
{"smiles": "CN1CCN(C(=S)NC(=O)/C=C/c2ccccc2)CC1", "z-score": 0.401}
{"smiles": "O=C(Nc1nc2c(s1)CCCC2)c1cccs1", "z-score": 0.315}
{"smiles": "O=C(Nc1ccc(N2CCOCC2)cc1)C1CC1", "z-score": 0.35}
{"smiles": "OCCCCCN=c1cc(-c2ccccc2)oc2ccc(Cl)cc12", "z-score": -0.493}
{"smiles": "O=C(COc1ccccc1)NC(=S)N1CCc2ccccc21", "z-score": "10.1 (active)"}
{"smiles": "CCCCN(C)C1=CC2=CC(=C(C#N)C#N)CCC2CC1", "note": "(stereo not drawn)", "z-score": "5.11 (active)"}
{"smiles": "O=C(CCS(=O)(=O)c1ccccc1)Nc1nc2c(s1)COc1ccccc1-2", "z-score": -0.504}
{"smiles": "O=C(Nc1nnc(-c2ccccc2Cl)o1)c1nc2ccccc2s1", "z-score": 1.61}
{"smiles": "CS(=O)(=O)c1ccc2nc(NC(=O)Nc3ccc(Cl)cc3)sc2c1", "z-score": 0.161}
{"smiles": "O=C(NCC(=O)N(Cc1cccs1)C(C(=O)NC1CCCCC1)c1ccco1)c1cccs1", "note": "(stereo not drawn)", "z-score": -0.518}
{"smiles": "CSC(=O)NC12CC3CC(CC(C)(C3)C1)C2", "z-score": "8.08 (active)"}
{"smiles": "S=c1[nH]cc(-c2ccc(Cl)cc2)n1-c1ccccc1", "z-score": 1.94}
{"smiles": "CCN(CC)CCCN1C(=O)c2oc3ccccc3c(=O)c2C1c1cccs1", "note": "(stereo not drawn)", "z-score": "13.2 (active)"}
{"smiles": "COc1cc(/C=N/OCC(=O)Nc2ccc(OC(F)F)cc2)ccc1OCc1ccccc1", "z-score": -0.0267}
{"smiles": "NC(=O)C1CCN(CC(=O)Nc2cccc(C(=O)Nc3cccc(C(F)(F)F)c3)c2)CC1", "z-score": -0.137}
{"smiles": "CCCC(=O)Nc1nc2ccc(S(N)(=O)=O)cc2s1", "z-score": -0.295}
{"smiles": "Cc1ccc(C(CCN)c2ccco2)cc1", "note": "(stereo not drawn)", "z-score": 0.345}
{"smiles": "O=S(=O)(Nc1cc(Cl)ccc1N1CCCCC1)c1cccs1", "z-score": "7.03 (active)"}
{"smiles": "CC(C)CC(NC(=O)c1ccc(Cl)cc1Cl)C(=O)O", "note": "(stereo not drawn)", "z-score": -0.413}
{"smiles": "CC1(C)CC(=O)C2=C(C1)N(Cc1ccco1)C(=O)C2(NC(=O)c1ccc(Cl)cc1Cl)C(F)(F)F", "note": "(stereo not drawn)", "z-score": -0.289}
{"smiles": "CC(c1ccccc1)n1c(SCC(=O)N2CC(=O)Nc3ccccc32)nc2ccccc2c1=O", "note": "(stereo not drawn)", "z-score": "4.74 (active)"}
{"smiles": "O=S(=O)(Nc1ncccn1)c1ccc(Nc2ncnc3ccccc23)cc1", "z-score": 0.439}
{"smiles": "O=C(CN(Cc1cccs1)C(=O)CNS(=O)(=O)c1ccc(F)cc1)NCc1ccco1", "z-score": -0.317}
{"smiles": "CCOc1ccc2[nH]c(=O)c(C(c3nnnn3C3CCCCC3)N3CCN(CC)CC3)cc2c1", "note": "(stereo not drawn)", "z-score": 0.408}
{"smiles": "Cn1c(SCC(=O)N2c3ccccc3CCc3ccccc32)nnc1-c1ccc(O)cc1", "z-score": "5.88 (active)"}
{"smiles": "COCC(C)n1c(SCC(=O)NC(=O)Nc2ccc3c(c2)OCCO3)nc2ccccc2c1=O", "note": "(stereo not drawn)", "z-score": -1.25}
{"smiles": "CCCn1nnc(NC(=O)c2ccc(Cl)cc2Cl)n1", "z-score": -0.0896}
{"smiles": "COC(=O)c1[nH]c2ccc(F)cc2c1NC(=O)CCN1CC(C)OC(C)C1", "note": "(stereo not drawn)", "z-score": -0.0436}
{"smiles": "COc1cccc(C(=O)/C=C/Nc2cccc(O)c2)c1", "z-score": -0.665}
{"smiles": "CCCn1c(=N)n(CC(O)COc2cccc(C)c2)c2ccccc21", "note": "(stereo not drawn)", "z-score": "3.74 (active)"}
{"smiles": "CN(C)Cc1ccccc1C1(O)c2ccccc2CSc2ccccc21", "note": "(stereo not drawn)", "z-score": -0.164}
{"smiles": "O=C(CCc1nc(-c2ccccc2F)no1)NC1CCN(Cc2ccccc2)CC1", "z-score": 0.608}
{"smiles": "COc1ccc(C(=O)NC(=S)Nc2ccc3c(c2)Cc2ccccc2-3)cc1", "z-score": 0.991}
{"smiles": "Cc1ccc(C(=O)N2CCN(c3ccc([N+](=O)[O-])c(N4CCOCC4)c3)CC2)cc1", "z-score": -0.394}
{"smiles": "S=C(NCc1ccco1)Nc1ccc(N2CCOCC2)cc1", "z-score": -0.00184}
{"smiles": "COc1cccc(C(=O)N/N=C(/CCC(=O)O)c2ccccc2)c1", "z-score": -0.189}
{"smiles": "CC(NC(=O)COC(=O)c1cc(NS(=O)(=O)c2ccc(Cl)c([N+](=O)[O-])c2)ccc1O)C1CC2CCC1C2", "note": "(stereo not drawn)", "z-score": -0.436}
{"smiles": "CNc1nc(SCc2ccccc2Cl)nc2c1CCCC2", "z-score": -0.358}
{"smiles": "COc1nc(-c2ccccc2)cc(C(F)(F)F)n1", "z-score": 0.0363}
{"smiles": "Fc1ccc2nc(Nc3nc4c(F)cc(F)cc4s3)sc2c1", "z-score": "6.16 (active)"}
{"smiles": "Cc1noc(C)c1S(=O)(=O)N1CCC(Cc2ccccc2)CC1", "z-score": 2.68}
{"smiles": "Cc1cccc(Nc2nc(N)c([N+](=O)[O-])c(N3CCCC(C)C3)n2)c1", "note": "(stereo not drawn)", "z-score": -0.0648}
{"smiles": "O=C(NC(NNc1ccc([N+](=O)[O-])cc1)(C(F)(F)F)C(F)(F)F)c1ccccc1Cl", "z-score": -0.392}
{"smiles": "O=C(COc1ccccc1Cl)Nc1cc(Cl)ccc1Oc1ccccc1", "z-score": -0.0408}
{"smiles": "COc1ccc(OC)c(N(CC(=O)Nc2cccnc2)S(=O)(=O)c2ccccc2)c1", "z-score": -0.398}
{"smiles": "S=C(Nc1cccc2ccccc12)N1CCN(c2ncccn2)CC1", "z-score": -0.1}
{"smiles": "Cc1cc(C)cc(NC(=S)N=Nc2c(O)n(C)c3ccc(S(=O)(=O)N4CCOCC4)cc23)c1", "z-score": 0.616}
